# From PubChem BioAssay (EPA / NIEHS)
# Where “and” joins values, the source holds several entries; their conditions need not be identical. Equal entries are not always repeated. A structure can be active in one record and inactive in another. Calls of active or inactive are those of the source. Rule for the calls: active = hit-call score of the fitted dose curve at least 0.9, where 1 is the maximum; inactive = score below 0.9.
# Assay: ATG_CMV_CIS: Attagene CIS-FACTORIAL HepG2 Assay for human CMV (Internal Marker) (AID 2282928);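 note: endpoint acts as a background internal control marker rather than a target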
# Conditions: HepG2 CMV promoter reporter, transcription factor profiling; actives raise or lower the signal
# Experimental: ATG_CIS is a cell-based, multiplexed-readout assay that uses HepG2, a human liver cell line, with measurements taken at 24 hours after chemical dosing in a 24-well plate.ATG_CMV_CIS is one of 52 assay component(s) measured or calculated from the ATG_CIS assay. It is designed to make measurements of mRNA induction, a form of inducible reporter, as detected with fluorescence intensity signals by Reverse transcription polymerase chain reaction (RT-PCR) and Capillary electrophoresis technology.Data from the assay component ATG_CMV_CIS was analyzed into 1 assay endpoint. This assay endpoint, ATG_CMV_CIS, was analyzed with bidirectional fitting relative to DMSO as the negative control and baseline of activity. Using a type of inducible reporter, measures of mRNA for gain or loss-of-signal activity can be used to understand the background control at the transcription factor-level as they relate to the gene . Furthermore, this assay endpoint can be referred to as a secondary readout, because this assay has produced multiple assay endpoints where this one serves a background control function. To generalize the intended target to other relatable targets, this assay endpoint is annotated to the background measurement intended target family, where the subfamily is internal marker.
# Human liver HepG2 cells are transiently transfected with multiple reporter transcription units (MRTUs) in 6-well plates using FuGene 6 reagent (Roche; 3 ml FuGene/1 mg DNA). The MRTU constructs are regulated by a cis-regulating element (promoter). […] A major difference between the CIS and TRANS system is that in CIS activities of endogenous TFs are measured, whereas the TRANS assay evaluates changes in activities of exogenous, chimeric NR-Gal4 proteins. […] At the end of 24 hour incubation, total RNA was isolated using TriZol reagent (Invitrogen). The isolated RNA is then reverse-transcribed using oligo(dT) primer and Mo-MLV reverse transcriptase (Invitrogen) with DNAse I (Ambion) treatment for 30 min. The one-tenth of the produced cDNA was amplified by PCR using Taq DNA polymerase (Invitrogen) and two reporter sequence-specific primers. The PCR products were fluorescently labeled by primer extension with 6-arboxyfluorescein (6-FAM) 5'-labeled reporter sequence-specific primer (2 min at 95 C, 20 s at 68 C and 10 min at 72 C) and these products were digested with 5U of HpaI (New England Biolabs) for 2h at 37 C. The fragments were purified using Qiaquick PCR columns (Qiagen), analyzed on an ABI 3130xL genetic analyzer (Applied Biosystems) with peak positions identified by using a set of X-rhodamine (ROX)-labeled MapMarker1000 molecular weight standards (BioVentures). The raw capillary electrophoresis data was processed using Attagraph software (Attagene).
Structure (SMILES),outcome,AC50
CC(O)COc1ccccc1 (stereo not given),inactive,
COCN(COC)c1nc(N(COC)COC)nc(N(COC)COC)n1,inactive,
CCN(CC)CC,inactive,
CCOC=O,inactive,
O=S(=O)(O)c1ccc2cc(O)ccc2c1,inactive,
NCCN,inactive,
C=COC(=O)C(C)(C)CCCCCC,,159 µM (active)
Cn1sccc1=O,,190 µM (active)
CCCCCCCCCCCC(=O)O,inactive,60 µM (active)
Cc1cc(=O)oc2cc(O)ccc12,inactive,
CC(C)c1c(C(=O)Nc2ccccc2)c(-c2ccccc2)c(-c2ccc(F)cc2)n1CC[C@@H](O)C[C@@H](O)CC(=O)O,inactive,25.6 µM (active)
CCOC(=O)CN[C@@H](C(=O)N1CC[C@H]1C(=O)NCc1ccc(/C(N)=N/O)cc1)C1CCCCC1,inactive,
CS(=O)(=O)c1ccc([C@@H](CC2CCCC2)C(=O)Nc2cnccn2)cc1Cl,,136 µM (active)
CC(=O)Nc1ccc(O)cc1,inactive,
O=C1NS(=O)(=O)c2ccccc21,inactive,
CCCCC(CC)C(=O)O (stereo not given),inactive,
CCC(=O)C=Cc1ccc(OC)cc1,inactive,
C=CC(=O)OCC(CO)(COCC(COC(=O)C=C)(COC(=O)C=C)COC(=O)C=C)COC(=O)C=C,,2.97 µM (active)
COC(=O)CC(C(C)=O)C(=O)OC (stereo not given),inactive,

Structure (SMILES),outcome,AC50
CCCCCCCCCC=CCC1CC(=O)OC1=O (stereo not given),,66.8 µM (active)
CCC(=O)O,inactive,
CCc1ccccc1O,inactive,
CCCCC=O,inactive,
CCOC=C(C(=O)OCC)C(=O)OCC,inactive,
NC(C(F)(F)F)C(F)(F)F,inactive,
FC(F)(F)N1C(F)(F)C(F)(F)OC(F)(F)C1(F)F,inactive,
CN(Cc1cnc2nc(N)nc(N)c2n1)c1ccc(C(=O)N[C@@H](CCC(=O)O)C(=O)O)cc1,inactive,
O=C1Cc2ccccc2N1c1c(Cl)cccc1Cl,inactive,
Cc1cccc2c1ccc1ccccc12,inactive,
O=C(O)C(=O)O,inactive,
C=CC(F)(F)C(F)(F)C(F)(F)C(F)(F)F,inactive,
COC1=CC(=O)C[C@@H](C)[C@]12Oc1c(Cl)c(OC)cc(OC)c1C2=O,,138 µM (active)
O=CC(F)(F)C(F)(F)C(F)(F)F,inactive,
CCCCCCC(C)(C)C(=O)O,inactive,
c1cc[nH]c1,inactive,
O=CC(F)(F)C(F)(F)C(F)(F)C(F)F,inactive,
NC(=NCCCCCCN=C(N)/N=C(\N)Nc1ccc(Cl)cc1)/N=C(\N)Nc1ccc(Cl)cc1,inactive,163 µM (active) and 166 µM (active)
